Source: PubChem BioAssay (NCI)
About 83,000 compounds went through this panel and 20% of them were active in at least one assay; those are over-represented in the sample as a whole.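 Method: cells in 96-well plates; compound added at one concentration; 48 h incubation; percent growth measured; values under 10 scored active.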 A number with no mark means an inactive call. Calls of active or inactive are those of the source.

system: MOLT-4 leukemia; test: NCI-60 one-dose screen, 48 h (100 = growth as untreated, 0 = no growth, -100 = all killed); details: 10 µM unless noted

**Q.** How did the growth turn out when O=c1[nH]c2ccc(Cl)cc2cc1CSc1ccccc1Nc1nccc(-c2ccc(Cl)cc2)n1 was run?
**A.** 60.9%

**Q.** How did the growth turn out when CC(C)(C)OC(=O)N1C(=O)c2c(c3c4ccccc4[nH]c3c3ccc4ccccc4c23)C1=O was run?
**A.** 38.2%

**Q.** How did the growth turn out when CNC(=O)c1cc(-c2ccc(NC(=O)Nc3ccc(N4CCN(C)CC4)c(C(F)(F)F)c3)cc2)nc2cccnc12 was run?
**A.** -30.5% (active)

**Q.** With C/C(=N/NC(N)=S)c1ccc(Nc2nc(SCC(C)C)nc(-c3ccc(F)cc3)c2C#N)cc1 as the compound, how does the growth read?
**A.** 44.4%

**Q.** For CCCCN1C(=O)/C(=c2\sc3n(c2=O)C2C(NN=3)N(CC)C(=O)N2CC)c2cc(Cl)ccc21 (stereo not drawn), which growth is on record?
**A.** 74.5%

**Q.** How did the growth turn out when COc1cc(-c2nc3ccc(-c4nnc(SCC(=O)Nc5ccc(C(C)=O)cc5)o4)cc3[nH]2)cc(OC)c1OC was run?
**A.** 110%

**Q.** N#Cc1c(-c2ccc(Cl)cc2)nc(SCc2ccc(F)cc2)nc1N1CCNCC1 was tested. Which growth did it give?
**A.** 7.99% (active)

**Q.** For Cn1cc(-c2cc(N)n3nc(-c4cn(C)c5ccc(Br)cc45)cc3n2)c2cc(Br)ccc21, which growth is on record?
**A.** 48.9%

**Q.** Which growth does the source give for Cc1cc(C(=O)Nc2sc3c(c2C(N)=O)CCC(=O)C3)ccc1OCCN1CCCCC1 here?
**A.** 51.9%

**Q.** NS(=O)(=O)c1ccc(Nc2nc(SCC(=O)c3ccc(Cl)cc3)nc3ccccc23)cc1 was tested. Which growth did it give?
**A.** 91.3%

**Q.** Which growth does the source give for CC(C)(C)Nc1nc2c(OCCc3ccccc3)cccn2c1-c1ccc(O)cc1 here?
**A.** 22.7%

**Q.** How did the growth turn out when CCOc1ccc2nc(NC(=O)c3ccc(C(F)(F)F)cc3)sc2c1 was run?
**A.** 103%

**Q.** How did the growth turn out when N#Cc1c(-c2ccc(Cl)cc2)nc(SCc2ccc([N+](=O)[O-])cc2)nc1N1CCNCC1 was run?
**A.** -27% (active)

**Q.** How did the growth turn out when Cc1cccc(/C=C/c2nn3c(-c4ccco4)nnc3s2)c1 was run?
**A.** 104%

**Q.** For Cc1sc2c(c1C)c(=O)nc1c(-c3nc(-c4ccc(F)cc4)no3)n[nH]n12, which growth is on record?
**A.** 104%

**Q.** For C[C@@H]1CN(c2ccc3ncc(C#Cc4cncc(C(=O)Nc5ccc(CN6CCN(C)CC6)c(C(F)(F)F)c5)c4)n3n2)C[C@H](C)O1, which growth is on record?
**A.** 1.65% (active)

**Q.** For Nc1c(C(=O)Nc2ccc(Cl)cc2)sc2nc(-c3cnccn3)cc(-c3cccs3)c12, which growth is on record?
**A.** 70.1%

**Q.** O=c1[nH]c2ccccc2cc1CSc1ccccc1Nc1nccc(-c2ccc(C(F)(F)F)cc2)n1 was tested. Which growth did it give?
**A.** 63.5%

**Q.** For Cc1c(Nc2nnc(SCC(=O)Nc3sc4c(c3C#N)CCCC4)s2)c(=O)n(-c2ccccc2)n1C, which growth is on record?
**A.** 92.7%

**Q.** Which growth does the source give for CS(=O)(=O)c1ccc(-c2nc3ccccn3c2C=Nc2ccc(Cl)cc2)cc1 here?
**A.** 64.9%

**Q.** For N[C@@H](Cc1cn(-c2c3ccccc3nc3ccccc23)nn1)C(=O)O, which growth is on record?
**A.** 99.1%

**Q.** CC(C)(C)Nc1nc2c(OCCc3ccccc3)cccn2c1-c1cccc(F)c1 was tested. Which growth did it give?
**A.** -0.489% (active)

**Q.** Which growth does the source give for CCN1C(=S)N(c2ccccc2)C2NC(=O)N(/N=C/C=C/c3ccccc3OC)C21 (stereo not drawn) here?
**A.** 101%

**Q.** CCOC(=O)c1csc(NC(=O)CSc2nc3sc4c(c3c(=O)n2-c2ccc(Cl)cc2)CCCC4)n1 was tested. Which growth did it give?
**A.** 81.1%

**Q.** Cc1ccc(CNS(=O)(=O)/N=C2\NC(=O)NC2=C(Cl)Cl)cc1 was tested. Which growth did it give?
**A.** 21%

**Q.** How did the growth turn out when CO/N=C1\CCc2c(sc(NC(=O)c3cccc(C(F)(F)F)c3)c2C(N)=O)C1 was run?
**A.** 84.1%

**Q.** O=C(CSc1nc2sc3c(c2c(=O)n1-c1ccc(Cl)cc1)CCCC3)N/N=C/c1ccc(F)cc1 was tested. Which growth did it give?
**A.** 69.3%

**Q.** CN1CCN(Cc2ccc(NC(=O)c3cncc(C#Cc4cnc5[nH]ncc5c4)c3)cc2C(F)(F)F)CC1 was tested. Which growth did it give?
**A.** 16.9%

**Q.** Which growth does the source give for CC(C)(C)Nc1nc2c(OCCc3ccccc3)cccn2c1-c1ccc(Cl)cc1 here?
**A.** 4.83% (active)

**Q.** With N#Cc1c(-c2ccc(Cl)cc2)nc(SCc2ccccc2)nc1N1CCNCC1 as the compound, how does the growth read?
**A.** 52.7%

**Q.** How did the growth turn out when COc1ccc(/C=C/C(=O)c2ccc(NC(=O)CSc3nnc(-c4ccc5nc(-c6ccc(Cl)cc6)[nH]c5c4)o3)cc2)cc1 was run?
**A.** 64.4%

**Q.** CC(=O)Nc1cc(F)cc(-c2ccc3[nH]cc(-c4ccccc4)c3n2)c1 was tested. Which growth did it give?
**A.** 9.24% (active)

**Q.** C=CCSc1ccc2c(c1)C(N1CCNCC1)=Nc1ccccc1O2 was tested. Which growth did it give?
**A.** 49.9% [8.25 µM]

**Q.** Fc1ccc(-c2nc(C(Cl)Cl)nc3cc(-c4ccccc4)nn23)cc1 was tested. Which growth did it give?
**A.** 6.63% (active)

**Q.** COc1ccc(NC2=C(Cl)C(=O)C(C)=C(C)C2=O)cc1OC was tested. Which growth did it give?
**A.** 40.1%

**Q.** Which growth does the source give for O=C1[C@H]2Cc3c([nH]c4ccccc34)[C@@H](c3ccc(Br)cc3)N2C(=O)CN1C1CCN(Cc2ccccc2)CC1 here?
**A.** 12.7%

**Q.** How did the growth turn out when Cn1c(SCC(=O)c2cccs2)nc2ccccc2c1=O was run?
**A.** 87%

**Q.** How did the growth turn out when C/C(=C(/c1ccc(Cl)cc1)c1ccc(OCCN)cc1)c1ccc(C)cc1 was run?
**A.** 96.4%
